# Residue numbers refer to the chain shown, from its start.
# Assays:
# Assay in all cases: yeast three-hybrid, YBZ-1, SC-Leu-His + 0.5 mM 3-AT, 4 days
# Conditions in all cases: tags: N-Gal4 AD-HA kept; label: inside an RPR1-promoter hybrid RNA with tandem MS2 sites; ssRNA
# [1] = molecular target: PUM1 PUF domain R4-SRW (Homo sapiens, UniProt Q14671 828-1176, N971S;H972R;Q975W)
# Outline: (§1)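 Pumilio-1 PUF domain libraries, randomized (NNK) at the three base-contacting residues of each repeat, were co-expressed with matching RNA elements from a centromeric plasmid in strain YBZ-1 (LexA–MS2 coat fusion, HIS3 reporter). Transformants were plated on SC-Leu (input) and SC-Leu-His + 0.5 mM 3-AT (selection) for four days, and repeat regions were PCR-amplified and Illumina-sequenced. The interaction score is the log2 change in variant frequency from input to selection, with pseudocount 1 where absent.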
# [2] = molecular target: PUM1 PUF domain R5-QRS (Homo sapiens, UniProt Q14671 828-1176, C1007Q;Q1011S)
# Outline: as §1
# [3] = molecular target: PUM1 PUF domain R4-LGM (Homo sapiens, UniProt Q14671 828-1176, N971L;H972G;Q975M)
# Outline: as §1
# [4] = molecular target: T1, PUM1 PUF domain R6-WHG (Homo sapiens, UniProt Q14671 828-1176, N1043W;Y1044H;Q1047G)
# T1 sequence: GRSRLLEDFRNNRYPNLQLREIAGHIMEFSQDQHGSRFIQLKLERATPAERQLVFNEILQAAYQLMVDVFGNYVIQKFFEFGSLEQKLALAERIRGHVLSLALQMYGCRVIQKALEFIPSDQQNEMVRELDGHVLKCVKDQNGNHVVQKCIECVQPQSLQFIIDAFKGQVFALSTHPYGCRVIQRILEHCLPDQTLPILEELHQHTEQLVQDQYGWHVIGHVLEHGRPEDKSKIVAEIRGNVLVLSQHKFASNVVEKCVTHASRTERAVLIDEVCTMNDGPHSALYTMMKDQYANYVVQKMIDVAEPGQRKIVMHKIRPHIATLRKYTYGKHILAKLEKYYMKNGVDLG
# Outline: as §1
# [5] = molecular target: T2, PUM1 PUF domain R6-RHQ (Homo sapiens, UniProt Q14671 828-1176, N1043R;Y1044H)
# T2 sequence: T1 sequence with W216R, G220Q
# Outline: as §1
# [6] = molecular target: PUM1 PUF domain R3-APV (Homo sapiens, UniProt Q14671 828-1176, C935A;R936P;Q939V)
# Outline: as §1
# [7] = molecular target: T3, PUM1 PUF domain R6-NFC (Homo sapiens, UniProt Q14671 828-1176, Y1044F;Q1047C)
# T3 sequence: T1 sequence with W216N, H217F, G220C
# Outline: as §1
# [8] = molecular target: T4, PUM1 PUF domain R6-QFR (Homo sapiens, UniProt Q14671 828-1176, N1043Q;Y1044F;Q1047R)
# T4 sequence: T1 sequence with W216Q, H217F, G220R
# Outline: as §1
# [9] = molecular target: PUM1 PUF domain R5-RHI (Homo sapiens, UniProt Q14671 828-1176, C1007R;R1008H;Q1011I)
# Outline: as §1
# [10] = molecular target: PUM1 PUF domain R8-AFR (Homo sapiens, UniProt Q14671 828-1176, N1122A;Y1123F;Q1126R)
# Outline: as §1
# [11] = molecular target: PUM1 PUF domain R8-SWR (Homo sapiens, UniProt Q14671 828-1176, N1122S;Y1123W;Q1126R)
# Outline: as §1
# [12] = molecular target: PUM1 PUF domain R8-RYL (Homo sapiens, UniProt Q14671 828-1176, N1122R;Q1126L)
# Outline: as §1
# [13] = molecular target: PUM1 PUF domain R3-LRA (Homo sapiens, UniProt Q14671 828-1176, C935L;Q939A)
# Outline: as §1
# [14] = molecular target: PUM1 PUF domain R3-NPV (Homo sapiens, UniProt Q14671 828-1176, C935N;R936P;Q939V)
# Outline: as §1
# [15] = molecular target: PUM1 PUF domain R7-KRT (Homo sapiens, UniProt Q14671 828-1176, S1079K;N1080R;E1083T)
# Outline: as §1
# [16] = molecular target: PUM1 PUF domain R5-RNR (Homo sapiens, UniProt Q14671 828-1176, C1007R;R1008N;Q1011R)
# Outline: as §1
# [17] = molecular target: PUM1 PUF domain R1-SWK (Homo sapiens, UniProt Q14671 828-1176, R864W;Q867K)
# Outline: as §1
# [18] = molecular target: PUM1 PUF domain R1-KIR (Homo sapiens, UniProt Q14671 828-1176, S863K;R864I;Q867R)
# Outline: as §1
# [19] = molecular target: PUM1 PUF domain R8-KQR (Homo sapiens, UniProt Q14671 828-1176, N1122K;Y1123Q;Q1126R)
# Outline: as §1
# [20] = molecular target: PUM1 PUF domain R1-KQN (Homo sapiens, UniProt Q14671 828-1176, S863K;R864Q;Q867N)
# Outline: as §1
sequence,measurement,setting,value
GGCUAGAACUAGUGGAUCCCCCGGCGCCCGGCGGCUCGAGCCCGGGUAAGUGUAAAUAGUCUGCAUGCCGCCGGGCGCCAUGCCUGCAGGUCGACUCUAGAAAACAUG,binding signal,[1],3.2 log2 enrichment (interaction score)
same,binding signal,[2],1.57 log2 enrichment (interaction score)
same,binding signal,[3],3.11 log2 enrichment (interaction score)
same,binding signal,[4],3.76 log2 enrichment (interaction score)
same,binding signal,[5],5.04 log2 enrichment (interaction score)
same,binding signal,[6],3.39 log2 enrichment (interaction score)
same,binding signal,[7],3.34 log2 enrichment (interaction score)
same,binding signal,[8],7.93 log2 enrichment (interaction score)
same,binding signal,[9],3.02 log2 enrichment (interaction score)
same,binding signal,[10],3.56 log2 enrichment (interaction score)
same,binding signal,[11],6.3 log2 enrichment (interaction score)
same,binding signal,[12],5.73 log2 enrichment (interaction score)
GGCUAGAACUAGUGGAUCCCCCGGCGCCCGGCGGCUCGAGCCCGGGUAAGUGUAAUUAGUCUGCAUGCCGCCGGGCGCCAUGCCUGCAGGUCGACUCUAGAAAACAUG,binding signal,[6],1.79 log2 enrichment (interaction score)
same,binding signal,[13],1.5 log2 enrichment (interaction score)
same,binding signal,[14],2.64 log2 enrichment (interaction score)
GGCUAGAACUAGUGGAUCCCCCGGCGCCCGGCGGCUCGAGCCCGGGUAAGUGUUAAUAGUCUGCAUGCCGCCGGGCGCCAUGCCUGCAGGUCGACUCUAGAAAACAUG,binding signal,[9],5.86 log2 enrichment (interaction score)
GGCUAGAACUAGUGGAUCCCCCGGCGCCCGGCGGCUCGAGCCCGGGUAAGUGUGAAUAGUCUGCAUGCCGCCGGGCGCCAUGCCUGCAGGUCGACUCUAGAAAACAUG,binding signal,[2],3.7 log2 enrichment (interaction score)
GGCUAGAACUAGUGGAUCCCCCGGCGCCCGGCGGCUCGAGCCCGGGUAAGUUUAAAUAGUCUGCAUGCCGCCGGGCGCCAUGCCUGCAGGUCGACUCUAGAAAACAUG,binding signal,[15],4.19 log2 enrichment (interaction score)
GGCUAGAACUAGUGGAUCCCCCGGCGCCCGGCGGCUCGAGCCCGGGUAAGUGUCAAUAGUCUGCAUGCCGCCGGGCGCCAUGCCUGCAGGUCGACUCUAGAAAACAUG,binding signal,[16],3.17 log2 enrichment (interaction score)
same,binding signal,[9],4.97 log2 enrichment (interaction score)
GGCUAGAACUAGUGGAUCCCCCGGCGCCCGGCGGCUCGAGCCCGGGUAAGUGUAAGUAGUCUGCAUGCCGCCGGGCGCCAUGCCUGCAGGUCGACUCUAGAAAACAUG,binding signal,[13],4.29 log2 enrichment (interaction score)
GGCUAGAACUAGUGGAUCCCCCGGCGCCCGGCGGCUCGAGCCCGGGUAAGUGUAUAUAGUCUGCAUGCCGCCGGGCGCCAUGCCUGCAGGUCGACUCUAGAAAACAUG,binding signal,[1],0.88 log2 enrichment (interaction score)
GGCUAGAACUAGUGGAUCCCCCGGCGCCCGGCGGCUCGAGCCCGGGUAAGUGUAAAUCGUCUGCAUGCCGCCGGGCGCCAUGCCUGCAGGUCGACUCUAGAAAACAUG,binding signal,[17],2.68 log2 enrichment (interaction score)
same,binding signal,[18],4.83 log2 enrichment (interaction score)
GGCUAGAACUAGUGGAUCCCCCGGCGCCCGGCGGCUCGAGCCCGGGUAAGUCUAAAUAGUCUGCAUGCCGCCGGGCGCCAUGCCUGCAGGUCGACUCUAGAAAACAUG,binding signal,[15],4.64 log2 enrichment (interaction score)
GGCUAGAACUAGUGGAUCCCCCGGCGCCCGGCGGCUCGAGCCCGGGUAAGCGUAAAUAGUCUGCAUGCCGCCGGGCGCCAUGCCUGCAGGUCGACUCUAGAAAACAUG,binding signal,[19],2.27 log2 enrichment (interaction score)
same,binding signal,[10],3.34 log2 enrichment (interaction score)
same,binding signal,[11],5.3 log2 enrichment (interaction score)
same,binding signal,[12],5.95 log2 enrichment (interaction score)
GGCUAGAACUAGUGGAUCCCCCGGCGCCCGGCGGCUCGAGCCCGGGUAAGUGCAAAUAGUCUGCAUGCCGCCGGGCGCCAUGCCUGCAGGUCGACUCUAGAAAACAUG,binding signal,[8],4.65 log2 enrichment (interaction score)
GGCUAGAACUAGUGGAUCCCCCGGCGCCCGGCGGCUCGAGCCCGGGUAAGUGUAAAUGGUCUGCAUGCCGCCGGGCGCCAUGCCUGCAGGUCGACUCUAGAAAACAUG,binding signal,[20],2.83 log2 enrichment (interaction score)
